Sfp inh: blocks B. subtilis Sfp PPTase activity; 310,000 compounds, 3.5% hits; Q9F4F7; AID 1490; Biochemical Sfp PPTase activity, qHTS; Potency, µM, usual class: inhibitors;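 also: the enzyme is Sfp with the accession as filed and its product quenches rhodamine fluorescence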
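With Hepes-Na pH 7.6 buffer containing 10 mM MgCl2, Sfp (15 nM) modified BHQ-2-YbbR (12.5 uM) using rhodamine-CoA (5 uM). Two reads 30 minutes apart at 525/598 nm yielded each well's rate.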
G9a inh: inhibitors of human histone lysine methyltransferase G9a. Q96KQ7. G9a H3K9 monomethylation, AlphaScreen, 2 h. Potency, µM (top dose mostly 102 µM), most hits filed as inhibitors. 350,000 compounds, 8.8% hits. AID 504332; also: nearly all actives have a fitted effect of over 75% in size
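AlphaScreen detection with an anti-monomethyl H3K9 antibody quantified product after a 2 h room-temperature reaction containing 500 nM biotinylated H3K9 peptide, 20 µM SAM and 20 nM enzyme, which had been preincubated 15 min with compound.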
HP1b chromo inh: HP1-beta chromodomain-methylated histone interaction inhibition; AID 540317; Potency, µM (series often up to 114 µM), hits mostly inhibitors; P83916; AlphaScreen HP1-beta / biotin-H3K9me3 peptide binding; 390,000 compounds, 0.56% hits; also: nearly all actives have a fitted effect of over 70% in size
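HP1-beta protein (50 nM final) preincubated 30 min at room temperature with biotinylated H3(1-18)K9me3 peptide (50 nM) in PBS pH 7.4, 0.01% Tween-20, then compound added for 30 min. AlphaScreen streptavidin donor/nickel chelate acceptor beads (10 ug/mL final), 30 min dark, luminescence read.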
BAZ2B inh: BAZ2B (human) inhibition | Q9UIF8 | AlphaScreen BAZ2B-H3K14Ac peptide displacement | Potency, µM (series often up to 114 µM), actives largely listed as inhibitors | 360,000 compounds, 4.4% hits | AID 504333; also: nearly all actives have a fitted effect of over 60% in size
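Inhibition is scored as reduced AlphaScreen emission. The BAZ2B/b-H3(5-23)K14Ac complex (50 nM each) in PBS pH 7.4, 0.01% Tween-20 meets compound (up to 110 uM) for 30 min at RT before bead addition.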
ALOX12 inh: blocks human arachidonate 12S-lipoxygenase | P18054 | purified 12hLO, xylenol orange hydroperoxide absorbance | Potency, µM (titrated, usually from 108 µM), usual class: inhibitors | 580,000 compounds, 1.1% hits | AID 1671190
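Purified human 12hLO (150 nM final) in 25 mM Hepes, 0.01% Triton X-100, pH 7.0 was preincubated 15 min at room temperature with compound. Then 40 uM arachidonic acid was added, 30 min. Hydroperoxide was read by Fe-XO absorbance ratio 573/405 nm.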
JMJD2A Tudor: JMJD2A Tudor domain (human) inhibition; Potency, µM (doses to about 114 µM), most hits filed as inhibitors; 390,000 compounds, 4.4% hits; AID 504339; AlphaScreen JMJD2A-Tudor / H3K4me3 peptide binding; also: nearly all actives have a fitted effect of over 50% in size
Target sequence (O75164 whole entry, looked up, the tested form may be a part): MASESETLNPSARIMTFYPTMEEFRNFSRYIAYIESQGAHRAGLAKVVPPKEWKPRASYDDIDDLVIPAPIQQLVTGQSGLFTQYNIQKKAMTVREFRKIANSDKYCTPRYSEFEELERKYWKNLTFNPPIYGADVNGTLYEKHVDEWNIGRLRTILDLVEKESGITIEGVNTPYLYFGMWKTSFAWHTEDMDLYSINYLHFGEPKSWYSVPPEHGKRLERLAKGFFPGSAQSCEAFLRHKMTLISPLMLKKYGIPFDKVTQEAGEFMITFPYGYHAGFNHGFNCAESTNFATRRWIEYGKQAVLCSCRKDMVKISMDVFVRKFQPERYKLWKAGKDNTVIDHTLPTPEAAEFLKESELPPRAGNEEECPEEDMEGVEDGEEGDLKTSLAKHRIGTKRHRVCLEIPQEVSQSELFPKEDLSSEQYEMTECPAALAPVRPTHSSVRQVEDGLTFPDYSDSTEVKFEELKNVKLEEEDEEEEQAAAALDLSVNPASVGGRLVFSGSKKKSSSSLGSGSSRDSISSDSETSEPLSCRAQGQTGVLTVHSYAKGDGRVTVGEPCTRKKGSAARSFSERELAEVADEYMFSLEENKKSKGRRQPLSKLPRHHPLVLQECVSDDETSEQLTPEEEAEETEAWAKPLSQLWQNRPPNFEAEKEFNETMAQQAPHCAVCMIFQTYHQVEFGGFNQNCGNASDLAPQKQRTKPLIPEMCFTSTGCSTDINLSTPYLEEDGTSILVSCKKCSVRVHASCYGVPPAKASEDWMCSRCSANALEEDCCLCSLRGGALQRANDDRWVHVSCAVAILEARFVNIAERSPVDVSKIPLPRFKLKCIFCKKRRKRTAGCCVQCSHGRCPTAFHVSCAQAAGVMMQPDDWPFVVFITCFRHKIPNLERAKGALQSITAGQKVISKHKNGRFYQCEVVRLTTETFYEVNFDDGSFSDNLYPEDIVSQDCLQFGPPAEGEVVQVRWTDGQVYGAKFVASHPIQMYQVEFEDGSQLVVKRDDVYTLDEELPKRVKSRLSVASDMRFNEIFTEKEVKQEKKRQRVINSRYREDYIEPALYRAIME
Hits are given with their value; - = inactive; ? = inconclusive; . = not tested or not shown; [ ] = another dose, or the depositor's remark. Compounds with a hit are over-represented: about 8.7% of the library has one in this group of screens. Calls follow the shape of the dose curve; as a rule, active = well fitted curve in the direction sought with a large enough effect; inconclusive = small, poorly fitted or top-dose-only effect, or another doubt; inactive = no such curve, though single readings can be large; an effect the other way counts as inactive or inconclusive.

SMILES | Sfp inh | G9a inh | HP1b chromo inh | BAZ2B inh | ALOX12 inh | JMJD2A Tudor
Cc1sc2nc(CSc3nc4ccccc4s3)[nH]c(=O)c2c1C | - | 8.91µM | . | ? | ? | .
CC(=Nc1ccc(C)cc1C)c1sc2ccccc2c1O | - | ? | - | ? | - | 56µM
Cc1cc(Cl)ccc1S(=O)(=O)N(C)CC1CCOC1 (stereo unspecified) | . | . | . | . | - | .
O=C(CCl)Nc1ccc(N2CCCCCC2)cc1 | - | 16µM | ? | ? | ? | 50µM
O=C(N/N=C/c1ccccn1)c1ccc(NC(=O)c2ccccc2Cl)cc1 | - | - | - | - | - | -
c1ccc(-c2ccccc2OCCn2cncn2)cc1 | - | ? | - | - | - | -
CCCCCCC1C(C#N)=C(N)OC2=C1C(=O)CCC2 (stereo unspecified) | - | - | - | - | 31.6µM | -
O=C(NC(=S)Nc1ccc([N+](=O)[O-])cc1O)C1CCCCC1 | - | -[12.7 µM] | - | - | - | -
Cc1ccccc1NC(=O)CN1C(=O)S/C(=C\c2cccn2-c2cccc(C(=O)O)c2)C1=O | - | ? | ? | 56.2µM | - | 79.4µM
N#Cc1cccc(CN[C@@H]2CO[C@H](CNS(=O)(=O)c3ccccc3)[C@H]2O)c1 | . | . | . | . | - | .
CCOc1cc(C2/C(=C(\O)c3ccc(Cl)cc3)C(=O)C(=O)N2c2cc(C)on2)ccc1O (stereo unspecified) | . | . | . | . | 16µM | .
C#C[C@]1(O)CC[C@H]2[C@@H]3CCC4=CC(=O)CC[C@@H]4[C@H]3CC[C@@]21C | . | . | - | . | - | -
Cc1c(CN2CCCC(C)C2)c(O)n(CCO)c(=O)c1C#N (stereo unspecified) | - | . | - | - | ? | -
Cc1cccc(OCC2(CNC(=O)c3cc(C)nn3C)C[C@@H](O)[C@@H](O)C2)n1 (stereo partly specified) | . | . | . | . | 25.1µM | .
O=C(Nc1ccccc1C(F)(F)F)c1ccccc1Cl | . | . | . | . | - | .
Cc1sc2nc(-c3cccs3)nc(N3CCCN(C)CC3)c2c1C | 56µM | - | . | - | . | .
CCc1ccc(NC(=O)Nc2cc(C(=O)O)ccc2N2CC3CC(C2)c2cccc(=O)n2C3)cc1 (stereo unspecified) | - | - | - | - | - | -
Cc1nc(NCc2ccccc2)sc1C(=O)Nc1ccccc1 | - | 50.1µM | - | ? | - | -
O=C(O)C12CC3CC(C1)CC(n1ncc(NCc4ccco4)c(Cl)c1=O)(C3)C2 | 35.5µM | 79.4µM | - | - | - | -
CCOC(=O)C1=C(C)NC(=O)NC1c1ccc(-c2ccc(Cl)cc2)o1 (stereo unspecified) | - | - | - | - | - | -
COc1ccc(/C=C2\COc3ccccc3C2=O)cc1OC | - | - | - | - | - | 50µM
Cn1c(=O)c2c(nc(NNC(=O)C(F)(F)F)n2C)n(C)c1=O | 0.891µM | 6.31µM | - | ? | ? | ?
Cc1ccnc(Nc2nc(-c3sc(C)nc3C)cs2)c1 | . | . | ? | . | - | 79µM
CCC(C)c1ccc2oc(-c3ccc(Cl)c(NC(C)=O)c3)nc2c1 (stereo unspecified) | . | . | . | . | - | .
CCOC(=O)Nc1ccc2c(c1)N(C(=O)CN1CCN(C)CC1)c1ccccc1CC2 | - | -[0.501 µM] | - | - | 5µM | -
SMILES | Sfp inh | G9a inh | HP1b chromo inh | BAZ2B inh | ALOX12 inh | JMJD2A Tudor
O=C1[C@@H]2C[C@@H](CN2C(=O)C2CCOCC2)Oc2ccccc2N1Cc1ccccc1 | . | . | . | . | - | .
COc1cc(OC)c2ccc(=O)oc2c1C(CC(=O)N1CCOCC1)c1ccc(N(C)C)cc1 (stereo unspecified) | - | ? | - | - | - | -
O=C(C1CCCN(Cc2ccc3c(c2)OCO3)C1)N1CCCC1 (stereo unspecified) | - | 10µM | ? | 56µM | ? | 40µM
CN(C)CCC(=O)N1c2ccccc2Sc2ccc(Cl)cc21 | - | . | - | - | - | -
CCOCCCn1c(SCc2nc3sc(C(=O)O)c(C)c3c(=O)[nH]2)nnc1-c1ccc(Cl)cc1 | - | 20µM | - | - | - | ?
Cc1cccc(-c2noc([C@@H]3Cc4nc[nH]c4CN3C(=O)NC3CCCCC3)n2)c1 | . | . | . | . | 12.6µM | .
CCOCCCNc1oc(-c2ccc(S(=O)(=O)N3CCCCC3)cc2)nc1C#N | . | . | . | . | - | .
CCCc1cc(C(=O)Nc2sc3c(c2C#N)CCC3)no1 | 50.1µM | 39.8µM | - | - | - | -
